In the library only some 2.7% were active in any assay of this set; here they are far more common.
GLP1R ag: qHTS of GLP-1 Receptor Agonists; Glucagon-like peptide 1 receptor (Homo sapiens), P43220; HEK293 GLP-1R CRE-luciferase, luminescence, 4-6 h; cells express a hypersensitive GLP-1R form; Potency, µM (series often up to 45.6 µM), for the others: at the top dose activation, usual class: activators; actives 0.007% (n = 380,000); AID 624172, 2012; further: % of control where 0% means no effect
TrxR1 inh: qHTS Assay for Inhibitors of Mammalian Selenoprotein Thioredoxin Reductase 1 (TrxR1): qHTS; Thioredoxin reductase 1, cytoplasmic (Rattus norvegicus), O89049; recombinant rTrxR1, NADPH fluorescence consumption, selenite substrate; Potency, µM (highest dose often 114 µM), inactives show top-dose activity change, negative = inhibition, hits mostly inhibitors; actives 1% (n = 390,000); AID 588453, 2011; further: on the % scale 0 is the no-effect control and ±100 the full control effect; nearly all actives have a fitted effect of over 65% in size
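Rat TrxR1 (90 nM in the dispensed reagent) was pre-reduced with 400 uM NADPH for 5 min at room temperature, then incubated with compound for 15 min. After 400 uM selenite was added, NADPH fluorescence (Ex 340/Em 450 nm) was followed for 8 min.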
GLP-1R inv ag: qHTS of GLP-1 Receptor Inverse Agonists (Inhibition Mode); Glucagon-like peptide 1 receptor (Homo sapiens), P43220; HEK293 GLP-1R CRE-luciferase, luminescence, 24 h; GLP-1R form is constitutively active; Potency, µM (titrated, usually from 38.3 µM), inactives show at the top dose activity change, negative = inhibition, usual class: inhibitors; actives 1.6% (n = 410,000); AID 624417, 2012; further: on the % scale 0 is the no-effect control and ±100 the full control effect; nearly all actives have a fitted effect of over 55% in size
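Stable HEK293 clone (constitutively active GLP-1R + cAMP-response luciferase); 200 cells/uL plated, 12 h pre-culture, compound 24 hr, 37 deg C/5% CO2; detection reagent 12 min RT; luminescence.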
TrxR1 substrate: qHTS Assay for Substrates of Mammalian Selenoprotein Thioredoxin Reductase 1 (TrxR1): qHTS | Thioredoxin reductase 1, cytoplasmic (Rattus norvegicus), O89049 | purified TrxR1 substrate turnover, NADPH consumption readout | Potency, µM (series often up to 114 µM), for the others: at the highest dose activity change, negative = substrate turnover | actives 0.01% (n = 390,000); further: on the % scale 0 is the no-effect control and ±100 the full control effect; nearly all actives have a fitted effect of over 50% in size
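Rat TrxR1, dispensed at 90 nM, was prereduced with 400 uM NADPH (final) for 5 min at ~22 deg C, then incubated with compound 15 min before 400 uM selenite. A first-read NADPH fluorescence drop versus no-compound background flagged substrates.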
IDH1 R132H inh: qHTS for Inhibitors of mutant isocitrate dehydrogenase 1 (IDH1): qHTS. Potency, µM (doses to about 76.6 µM), for inactives: at the top dose activity change, negative = inhibition, hits mostly inhibitors. actives 0.093% (n = 390,000). Isocitrate dehydrogenase [NADP] cytoplasmic (Homo sapiens), O75874. AID 602179, 2012. IDH1-R132H enzyme, NADPH consumption, diaphorase/resazurin fluorescence; further: on the % scale 0 is the no-effect control and ±100 the full control effect; nearly all actives have a fitted effect of over 65% in size
Target sequence (O75874 whole entry R132H, stated change not applied): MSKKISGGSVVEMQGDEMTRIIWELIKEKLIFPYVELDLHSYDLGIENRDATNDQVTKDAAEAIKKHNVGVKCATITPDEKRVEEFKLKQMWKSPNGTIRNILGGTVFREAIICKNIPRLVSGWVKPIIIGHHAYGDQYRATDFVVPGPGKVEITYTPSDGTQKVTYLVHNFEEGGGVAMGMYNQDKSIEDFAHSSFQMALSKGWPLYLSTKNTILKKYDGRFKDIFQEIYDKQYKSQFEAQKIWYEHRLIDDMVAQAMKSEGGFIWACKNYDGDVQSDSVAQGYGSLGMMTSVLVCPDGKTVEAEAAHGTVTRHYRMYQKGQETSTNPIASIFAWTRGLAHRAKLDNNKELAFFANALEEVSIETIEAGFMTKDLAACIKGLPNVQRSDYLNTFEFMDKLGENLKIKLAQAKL
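IDH1-R132H (0.5 ug/mL) preincubated 30 min with compound, then NADPH (0.016 mM) and alpha-KG (2 mM) added; 80 min at RT, pH 7.5. Remaining NADPH coupled via diaphorase/resazurin to fluorescence (540/590 nm); concentration-response curves normalized to no-enzyme control.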
GLP1R cytotox: qHTS of GLP-1 Receptor Inverse Agonists: Cytotox Screen | HEK293 cAMP-luciferase reporter cells, luminescence, 24 h | Potency, µM (titrated, usually from 38.3 µM), inactives show at the highest dose activity change, negative = inhibition, usual class: inhibitors | actives 0.13% (n = 410,000);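 further: loss of luciferase light is scored as toxicity; on the % scale 0 is the no-effect control and ±100 the full control effect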
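Step one: seed cells (200 cells/uL, DMEM with 10% Nu serum, 1% pen-strep). Step two: 12-hour incubation at 37 deg C. Step three: pin 23 nL compound, incubate 24 hr. Step four: add luciferase reagent, read luminescence 12 min later.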
* = called active by the depositor; ? = inconclusive; / = no result given; [ ] = another dose, or the depositor's remark. The call rests on the fitted dose curve; in most records, active means well fitted curve in the direction sought with a large enough effect; inconclusive means small, poorly fitted or top-dose-only effect, or another doubt; inactive means no such curve, though single readings can be large; an effect the other way counts as inactive or inconclusive. Potency means the concentration at half of the fitted maximal effect.

SMILES	GLP1R ag	TrxR1 inh	GLP-1R inv ag	TrxR1 substrate	IDH1 R132H inh	GLP1R cytotox
O=C(Cn1c(=O)oc2cc(S(=O)(=O)N3CCCCC3)ccc21)NCc1ccc(F)cc1	/	-18.2%	?	-16.0%	-1.8%	5.9%
Clc1cccc(NCc2nnc(SCc3ccccc3)o2)c1	7.5%	9.2%[57.1 µM]	7.08µM*	-6.0%[57.1 µM]	-2.8%	1.4%
O=C(c1ccc(S(=O)(=O)Cc2cc(F)ccc2F)c([N+](=O)[O-])c1)N1CCCC1	-4.4%	10µM*	8.91µM*	-9.0%[57.1 µM]	3.0%	?
Cc1c2cc(O)c(=O)cc-2oc2cc(O)c(O)cc12	-4.1%	-9.1%	0.0%	3.6%	0.0%	?
O=C(CNC(=S)N(Cc1ccccc1)Cc1ccccc1F)NCCc1ccc(Cl)cc1	8.2%	12.1%[57.1 µM]	3.98µM*	-5.9%	-11.8%	-29.3%
O=C(CN1CCC(n2nnc3cc(C(F)(F)F)ccc32)CC1)Nc1ccc2c(c1)CCC2	1.2%	11.6%	4.47µM*	-6.6%	5.4%	2.9%
COc1cc(C2SC[C@H]3C(=O)N(c4ccccc4)C(=O)N23)cc(OC)c1OC (stereo partly specified)	-0.2%	79.4µM*	-2.7%	-2.5%	7.5%	2.9%
Cc1cc(C)nc(NC(=S)NC(=O)c2ccccc2F)n1	11.8%	10.2%	14.9%	1.5%[57.1 µM]	13.7%	-22.0%
Cc1ccc(S(=O)(=O)c2nnn3c2nc(N2CCN(c4ccc(F)cc4)CC2)c2cc(Cl)ccc23)cc1C	/	20.1%	4.2%	-1.3%	-10.9%	4.6%
CCOc1ccc2ncc3c(-c4cccc(OC)c4)nn(-c4ccccc4)c3c2c1	0.5%	-11.5%	-9.6%	-3.4%	-9.7%	0.7%
COc1ccc(OC)c2sc(N3CCN(C(=O)C(C)(C)C)CC3)nc12	/	4.2%[57.1 µM]	9.9%	0.6%[57.1 µM]	-1.9%	1.0%
O=C(Nc1ccc(/C=C/c2ccc(NC(=O)c3cc(S(=O)(=O)O)c4cccnc4c3O)cc2S(=O)(=O)O)c(S(=O)(=O)O)c1)c1cc(S(=O)(=O)O)c2cccnc2c1O	-1.2%	/	/	/	/	/
COc1cccc([C@@H]2Oc3ccc(Br)cc3C(=O)[C@H]2OC(=O)NC2CCCC2)c1	-3.5%	6.1%	11.2µM*	-3.8%	-6.6%[38.3 µM]	0.4%
COCc1cc(O)c(O)c(O)c1-c1c(COC)cc(O)c(O)c1O	/	14.1µM*	/	-9.3%	/	/
CC1NC(=O)COC1c1ccccc1 (stereo unspecified)	4.8%	/	1.7%	/	0.7%	3.8%
CC(=O)Nc1ccc(NC(=O)COC(=O)c2ccccc2OCc2cccc(Br)c2)cc1	/	4.1%	/	-3.9%	/	/
COc1ccccc1CN1CCN(C(=O)c2cccc3ccccc23)CC1	-6.7%	12.2%	11.2µM*	0.0%	0.6%	3.7%
CCC(=O)OCCNc1cc(Sc2nc3ccccc3[nH]2)c2nonc2c1[N+](=O)[O-]	-32.2%	0.282µM*	?	-14.6%	-1.9%	?
OCCN(CCO)CC(O)COc1ccc(Br)cc1 (stereo unspecified)	-5.7%	26.8%	?	3.7%	-0.9%	2.5%
CN(C)c1ccc(/C=C/c2ccnc3c(N)cccc23)cc1	/	-9.9%	/	-4.0%[0.0914 µM]	/	/
Cc1cc(N(C)C)cc(C)c1/C=C/c1ccnc2ccccc12	/	6.2%	/	-3.6%	/	/
O=S1(=O)C=C(Sc2nc3ccccc3s2)c2ccccc21	-16.4%	2.51µM*	?	0.2%[57.1 µM]	11.1%	?
Cn1c(=O)n(C)c2cc(NS(=O)(=O)c3ccc(Br)cc3)c(NCc3ccccc3)cc21	/	7.7%	11.2%	17.3%	18.5%	5.9%
CC(C)Cc1ccc(C(=O)NCCOc2ccccc2)o1	11.6%	2.1%	11.2µM*	0.9%	9.3%	0.0%

From PubChem BioAssay
